Assay outcomes: PubChem BioAssay, Broad Institute
F508del corr = correctors of CFTR F508del function in bronchial epithelial cells; CFBE cells, YFP halide quenching; stimulated with forskolin plus potentiator P3; % fluorescence drop versus neutral controls; activity (quench increase), % at 7.58 µM; hit rate 0.36% among 350,000;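 active = mean added fluorescence quench of at least 8% versus neutral control, with both replicates also reaching 8%; inconclusive = only one of the mean or replicate conditions met; inactive = mean below 8% and not both replicates reaching 8%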;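 note: cells transiently co-express mutant CFTR-F508del with the halide-sensitive YFP; corrector assay measuring rescue of mutant channel to the surface after 24 h compound exposure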
ARNT-TACC3 inh = disruptors of human ARNT/TACC3 interaction; AlphaScreen His-ARNT PAS-B/GST-TACC3 binding, luminescence; TACC3 fragment carries E629A point mutation; hit rate 0.66% among 390,000; AID 623870; inhibition, % at 9.99 µM;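 active = mean inhibition of replicates at least 50% and at least half of replicates each reaching 50%; inconclusive = half or more replicates reach 50% but mean below 50%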
Statin myotox sup = suppression of simvastatin myotoxicity. C2C12 myotubes + simvastatin, ATP luminescence, 48 h; scaled: DMSO 0, geranylgeraniol control 100. rescue of ATP level, % at 7.49 µM. hit rate 0.78% among 330,000;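 active = mean ATP rescue above about 67%, or every replicate alone reaching that limit, limit read from the data, passing the limit was not always enough; inconclusive = no clear call, values can overlap the other calls; inactive = mean under the limit and some replicate under it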;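 note: myotubes were challenged with 10 µM simvastatin during compound exposure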
PglD DTNB = blocks C. jejuni PglD acetyltransferase activity; purified PglD enzyme, DTNB colorimetric CoA detection; hit rate 0.098% among 360,000; inhibition, % at 12.5 µM; AID 602405; in the data active = inhibition above about 16%, passing the limit was not always enough; inconclusive = no clear call, values can overlap the other calls
Each line names hits and unclear results; the compound was inactive in the other large screens. Sampled rows, rich in hits. Any-hit rate of the full collection: about 1.4%.

Cc1ccc2nc(-c3cccc(NC(=O)c4ccc5c(c4)OCCO5)c3)oc2c1	Statin myotox sup 110.0 (no result: F508del corr)
CC1(C)CC2CC(C)(CN2C(=O)COC(=O)c2cc(Cl)cc(Cl)c2N)C1 (configuration not stated)	ARNT-TACC3 inh 14.2
NNC(=O)c1nn(-c2ccc(Cl)cc2)cc1O	Statin myotox sup 113
O=C1c2cccc3cccc(c23)C(=O)N1Cc1cccnc1	none (no result: Statin myotox sup, PglD DTNB)
O=C(OC1CCN(c2ncc(C(F)(F)F)cc2Cl)CC1)c1ccc(Cl)cc1	none (no result: F508del corr)
CC(=O)N1[C@H](CO)[C@H](c2ccccc2)C12CN(C(=O)c1cnccn1)C2	none (no result: ARNT-TACC3 inh, Statin myotox sup, PglD DTNB)
O=C(C1CCCC1)N1[C@@H]2CN(S(=O)(=O)c3ccccc3)c3ccccc3[C@@H]2[C@@H]1CO	none
COc1ccc(NC(=O)CN2CCCN(S(=O)(=O)c3ccc(F)cc3)CC2)c(OC)c1	Statin myotox sup 94.4
CC(C)(C)OC(=O)NCCC(=O)N/N=C/c1ccc2ncccc2c1	none (no result: F508del corr)
Cc1ccc(S(=O)(=O)Nc2ccc3c(c2)C(=O)N([C@H](C)CO)C[C@H](C)[C@@H](CN(C)C(=O)c2ccncc2)OCCCC[C@H](C)O3)cc1	none
Cc1noc(C)c1COc1cccc(C(=O)Nc2ccccc2)c1	none
COc1ccc(-c2cc(=O)oc3cc(OC(C)C(=O)NCCCn4ccnc4)ccc23)cc1 (configuration not stated)	none
CCCSc1nnc(CN2CCOCC2)n1C	Statin myotox sup 111.3 (no result: F508del corr)
COc1ccccc1N1CCN(Cc2nc3ccsc3c(=O)[nH]2)CC1	Statin myotox sup 126 (no result: F508del corr)
COc1ccc(NC(=O)N(C)C[C@H]2Oc3c(cccc3N(C)C)C(=O)N([C@H](C)CO)C[C@H]2C)cc1	F508del corr 8.1
Cc1ccc2c(c1)nc(NCCO)n2C	Statin myotox sup 91 (no result: F508del corr)
CCCC#Cc1ccc([C@H]2[C@H](CO)N3C(=O)CN(C(=O)Nc4cc(F)ccc4F)C[C@@H]23)cc1	F508del corr 10.3 (no result: ARNT-TACC3 inh, Statin myotox sup, PglD DTNB)
COc1ccc(-c2oc3ccc(-c4cc(OC)c(OC)c(OC)c4)cc3c2C#Cc2ccccn2)cc1	F508del corr 8.8
COc1cccc(S(=O)(=O)N2C[C@@H]3N[C@H](C2)C3c2ccc(-c3ccccc3OC)cc2)c1 (some centres not stated)	none (no result: ARNT-TACC3 inh, Statin myotox sup, PglD DTNB)
O=C1CSC(=S)N1/N=C/c1cccnc1	ARNT-TACC3 inh 39 (no result: Statin myotox sup)
CC(=O)O[C@H]1CC[C@@]2(C)C(=CC[C@H]3[C@@H]4CC[C@H](C5(C)OCCO5)[C@@]4(C)CC[C@@H]32)C1	none (no result: F508del corr)
COCC(=O)Nc1ccc2c(c1)[C@@H]1C[C@@H](CC(=O)N3CCCCC3)O[C@@H](CO)[C@@H]1O2	none
CCn1c(=O)c(-c2ccccc2)c(O)c2ccccc21	none (no result: F508del corr)
COc1ccc(NC(=O)Nc2ccc3c(c2)C(=O)N([C@H](C)CO)C[C@H](C)[C@H](CN(C)C(=O)C2CCCCC2)OCCCC[C@H](C)O3)cc1	Statin myotox sup 71
O=C(CN1CCN(CCOCCO)CC1)N1c2ccccc2Sc2ccc(Cl)cc21	Statin myotox sup 108 (no result: F508del corr)
Oc1c(Cl)cc(Cl)cc1/C=N/c1nccs1	none (no result: F508del corr)
O=C(Oc1ccc(C(=S)N2CCOCC2)cc1Br)c1ccccc1F	Statin myotox sup 148.7 (no result: F508del corr)
CC(CCc1ccccc1)NC(=O)CN1CCN(Cc2ccc(Cl)cc2)C1=O (configuration not stated)	Statin myotox sup 67
Cc1cccc(NC(=O)[C@@H]2CCCN2C(=O)OC(C)(C)C)c1	none
O=C(CSc1nc2ccccc2c(=O)n1CC1CCCO1)NCC1CCCO1 (configuration not stated)	none (no result: F508del corr)
C#CCOC(=O)c1ccccc1C(=O)N(CC)CC	Statin myotox sup 104
O=C1c2cccc(NCCNCCO)c2C(=O)c2cccc(NCCNCCO)c21	ARNT-TACC3 inh 47.3 (no result: Statin myotox sup, PglD DTNB)
Cc1ccc(-c2cn(S(=O)(=O)c3cccc4nsnc34)nc2N)cc1	none (no result: F508del corr)
COc1cccc(NC(=O)N[C@H]2C=C[C@H](CC(=O)N3CCCCC3)O[C@H]2CO)c1	none
O=C(NCc1ccco1)C(c1ccccc1)N(C(=O)Cc1cccs1)c1ccccc1 (configuration not stated)	Statin myotox sup 125 (no result: F508del corr)
Cc1cccc(/C=N\Nc2cn[nH]c(=O)c2Cl)c1	Statin myotox sup 102 (no result: F508del corr)
Cc1cc(C)c(C)c(S(=O)(=O)N2CCN(c3ccccn3)CC2)c1C	none
COc1ccc2[nH]c(C(=O)N/N=C/c3ccccc3OC)cc2c1	none
CCc1c(C)[nH]c2ccc(C)cc2c1=O	none (no result: F508del corr)
Cn1cnc2nc[nH]c2c1=S	F508del corr 16, Statin myotox sup 75
C/C=C/c1ccc2c(c1)O[C@H](CN(C)C(=O)NCCC)[C@@H](C)CN([C@@H](C)CO)S2(=O)=O	none
Cn1c(-c2ccc(F)cc2)cnc1NCc1ccc(C#N)cc1	none (no result: F508del corr)
O=C1CSC(=S)N1N=Cc1ccccc1O	ARNT-TACC3 inh 65 (no result: Statin myotox sup, PglD DTNB)
O=C(CCNS(=O)(=O)c1cccc(C(F)(F)F)c1)NC1CC1	F508del corr 16.0
CC1CCc2nc(NC(=O)CN3CCOCC3)sc2C1 (configuration not stated)	none (no result: F508del corr)
O=C(N[C@@H]1CC[C@H](CC(=O)N2CCOCC2)O[C@@H]1CO)c1ccccn1	none
CCOC(=O)N1CCC(=NNc2ncc(C(F)(F)F)cc2Cl)CC1	none
CC1CCN(C(=O)C2COc3ccccc3O2)CC1 (configuration not stated)	F508del corr 16 (no result: ARNT-TACC3 inh)
C[C@H](CO)N1C[C@H](C)[C@@H](CN(C)Cc2ccc(C(F)(F)F)cc2)Oc2ccc(NC(=O)CCCCCC(=O)Nc3ccccc3N)cc2C1=O	none (no result: ARNT-TACC3 inh, Statin myotox sup, PglD DTNB)
C[C@@H]1CCCCO[C@@H](CN(C)CC2CC2)[C@@H](C)CN([C@H](C)CO)C(=O)c2cc(NS(=O)(=O)c3cccs3)ccc2O1	none (no result: Statin myotox sup)
C[C@H](CO)N1C[C@H](C)[C@H](CN(C)Cc2ccc(C(=O)Nc3ccccc3N)cc2)Oc2ccc(NS(=O)(=O)c3ccc(Cl)cc3)cc2C1=O	none
COc1ccc(CN(C)C[C@@H]2Oc3ccc(NS(C)(=O)=O)cc3C(=O)N([C@H](C)CO)C[C@@H]2C)cc1	none
O=C(N/N=C/c1c(O)ccc2ccccc12)c1cccnc1	ARNT-TACC3 inh 59 (no result: F508del corr)
CCCNC(=O)N[C@H]1CC[C@@H](CCn2cc(C3CC3)nn2)O[C@H]1CO	none (no result: ARNT-TACC3 inh)
Cc1ccc(C(C(=O)NC2CCCC2)N(C(=O)Cc2cccs2)c2ccc3c(c2)OCCO3)cc1 (configuration not stated)	Statin myotox sup 106
